In PubChem BioAssay AID1209 (Sanford-Burnham Center for Chemical Genomics, 2008) one finds inhibition data, which are given here for 107 compounds.

Where “and” joins values, the source holds several entries; their conditions need not be identical. Equal values may be shown once. The whole screen tested about 190,000 compounds, of which about 810 (0.43%) were called active. Rule as the data show it: active = inhibition above about 50%; inactive = the rest. Shown is part of a subset that was picked to be rich in actives.

The target of the experiment is Mannose-6-phosphate isomerase (Homo sapiens) (UniProt P34949). The experiment can be described thus: inhibitors of human PMI, primary screen, biochemical, fluorescence intensity, coupled assay (AID 1209).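 Also: plate controls were DMSO vehicle for no effect and wells lacking substrate for full effect.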 The note with it: purified PMI enzyme, at 20 µM, active compounds read high.
Chain of Mannose-6-phosphate isomerase (Homo sapiens) (P34949 whole entry, looked up): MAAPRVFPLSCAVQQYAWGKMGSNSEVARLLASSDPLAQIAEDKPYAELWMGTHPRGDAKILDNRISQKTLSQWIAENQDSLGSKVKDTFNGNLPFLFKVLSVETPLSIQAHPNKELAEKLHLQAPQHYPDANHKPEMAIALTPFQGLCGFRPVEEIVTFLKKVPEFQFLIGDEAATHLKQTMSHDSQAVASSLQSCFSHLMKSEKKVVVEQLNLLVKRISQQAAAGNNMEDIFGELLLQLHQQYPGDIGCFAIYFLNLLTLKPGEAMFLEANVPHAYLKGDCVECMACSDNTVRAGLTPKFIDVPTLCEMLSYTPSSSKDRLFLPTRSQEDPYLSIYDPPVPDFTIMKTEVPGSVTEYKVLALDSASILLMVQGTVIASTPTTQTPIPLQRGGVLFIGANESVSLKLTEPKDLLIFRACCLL
One may read the inhibition as the relative decrease from the control value, in per cent. Regarding `c1ccc(Cc2nn3c(COc4ccccc4)nnc3s2)cc1`, the inhibition was 53.1% (active).
For `COc1ccccc1NS(=O)(=O)c1cc(NC(C)=O)ccc1N1CCCCC1`, the inhibition is 52.7% (active).
As for `Cc1ccc(/C=C2/SC(=S)N(CCCC(=O)Nc3ccc(O)cc3)C2=O)cc1`, the inhibition is 22.7% (inactive).
Regarding `CCOC(=O)N1CCC(n2c(SCC(=O)NCCC3=CCCCC3)nc3ccccc3c2=O)CC1`, the inhibition was 8.6% (inactive).
The figure for `COc1ccc(/C=C(\C#N)C(=O)OCC(=O)NC(=O)NCCC(C)C)cc1` is -4.9% (inactive).
Regarding `O=C(CN1CCN(Cc2ccccc2)CC1)Nc1ccc(-n2cnnn2)cc1`, the inhibition was -1.5% (inactive).
The figure for `C/C(CC1CC(C)OC1=O)=N\NC(N)=S` (configuration not stated) is 17.6% (inactive); for `COC(=O)c1ccc2c(c1)C(C)(C)C(/C=C/c1ccccc1O)=[N+]2C` it is 39.9% (inactive).
The figure for `Cc1cc(C)nc(N2CCCC(C(=O)Nc3nc4ccc(S(C)(=O)=O)cc4s3)C2)n1` (configuration not stated) is 51.4% (active); for `CCN(CC)C(=S)SCC(=O)c1ccccc1` it is 5.8% (inactive); for `COc1ccc(C2=CC(c3ccc(OC)c(OC)c3)NC(=S)N2)cc1` (configuration not stated) it is 3.4% (inactive).
On to `CCOC(=O)Nc1ccc(OCc2nnc3c4ccccc4c(C)nn23)cc1`, for which the inhibition is 3.7% (inactive).
Consider `NCCc1ccc(O)c(O)c1`, for which the inhibition was 64.5% (active).
The figure for `CCN(C(=O)c1cc2cccc(OC)c2oc1=O)C1CCCCC1` is -7.8% (inactive); for `C=CCn1c(SCC)nc2sc3c(c2c1=O)CCc1ccccc1-3` it is 7.8% (inactive).
Turning to `CCC(C)(C)NC(=O)C(c1cccn1C)N(C(=O)Cn1nnc2ccccc21)c1ccccc1OC` (configuration not stated), the inhibition is -6.8% (inactive).
In the case of `O=c1c2ccccc2sn1-c1ccccc1` it was 87.2% (active).
In the case of `Cc1ccc2sc(C)[n+](CCO)c2c1`, the inhibition is -7.8% (inactive).
The figure for `Cc1cc(C)c(S(=O)(=O)Nc2ccc3[nH]c(=O)[nH]c3c2)c(C)c1` is 4.4% (inactive); for `CCn1c(SCC(=O)N/N=C/c2ccc(C)o2)nnc1-c1ccc(C)cc1` it is 0.6% (inactive).
Consider `Cc1ccc(C(C)(C)C)cc1S(=O)(=O)NC(=O)c1ccccc1`, for which the inhibition is -10.8% (inactive).
In the case of `CC(C)n1nc(C(=O)Nc2nnc(SCc3c(Cl)cccc3Cl)s2)c2ccccc2c1=O` it was 7.2% (inactive); in that of `Nc1ccc(SCC(=O)Nc2cccc([N+](=O)[O-])c2)cc1`, -7.1% (inactive).
As to `CC(OC(=O)c1cccnc1Cl)C(=O)Nc1ccc2c(c1)OCCO2` (configuration not stated), the inhibition is -6.6% (inactive).
As to `O=c1sc2ccccc2c(=O)n1Cc1ccccc1F`, the inhibition is 89.5% (active).
In the case of `CCCCCNC(=O)c1ccc2c(=O)[nH]c3c(C(=O)NCC4CCCO4)sc(=S)n3c2c1` (configuration not stated) it was 10.4% (inactive); in that of `Cc1ccccc1N=Cc1cc2c(cc1[N+](=O)[O-])OCO2`, 22.6% (inactive); in that of `Cc1cccc(Nc2ncnc3c2cnn3C)c1`, 10.3% (inactive).
In the case of `CCn1c(C)c(CS(=O)(=O)c2ccccc2)[nH]c1=O`, the inhibition was 85.5% (active).
On to `COc1ccc(/C=N\NC(=O)c2cc(O)c(O)c(O)c2)cc1CN1CCN(c2ccc(F)cc2)CC1`, for which the inhibition was 58.1% (active).
As for `COc1ccc(CCNC(=O)CN2CCN(c3cccc(C(F)(F)F)c3)CC2)cc1`, the inhibition is 3.1% (inactive).
The figure for `CC(C)NC(=O)c1onc(CSc2ccc(F)cc2)c1C(=O)O` is -5.1% (inactive).
With `CN(C(=O)CS(=O)(=O)c1cn(CC(=O)N2CCOCC2)c2ccccc12)c1ccccc1`, the inhibition was -4.3% (inactive).
In the case of `CC1=Nn2c(nnc2-c2n[nH]c3c2CCC3)SC1` it was 3.5% (inactive).
The figure for `COc1ccc(/C=N/NC(=O)c2nn(-c3ccccc3)c(=O)c3c(N)scc23)cc1` is 60.7% (active).
As for `CCN(CC)S(=O)(=O)c1ccc(OC)c(NC(=O)c2cc3c(=O)n4ccccc4nc3s2)c1`, the inhibition is 10% (inactive).
On to `COc1cc(/C=N/N=C(/C(=O)c2ccccc2)c2ccccc2)cc(OC)c1O`, for which the inhibition was 22% (inactive).
Consider `COc1ccc(N2CCC(CNC(=O)Nc3ccc(C)c(C)c3)C2)cc1` (configuration not stated), for which the inhibition was 43.1% (inactive).
The figure for `CCSc1nnc(-c2ccccc2SC)o1` is -75.6% (inactive); for `CCOc1cccc(N2C(=O)CC(N(CCc3ccc(OC)c(OC)c3)C(=O)CC)C2=O)c1` (configuration not stated) it is 57% (active).
Take `O=C(Nc1ncc(Cl)cc1Cl)c1c(F)cccc1Cl`: the inhibition was -15.8% (inactive).
The figure for `CCCCNc1cc(NC(C)=O)cc2cc(OC)c(OC)cc12` is 53.3% (active).
The figure for `CCCC(c1c(C)n(C)n(-c2ccccc2)c1=O)c1c(C)n(C)n(-c2ccccc2)c1=O` is 3.4% (inactive).
The figure for `COc1ccc(C2C(C#N)=C(N)Oc3n[nH]c(C)c32)cc1Cn1cc([N+](=O)[O-])cn1` (configuration not stated) is 7.7% (inactive); for `O=C(O)Cc1c(C(=O)O)nnn1-c1cccc(C(F)(F)F)c1` it is -2.9% (inactive); for `O=C(CNCc1ccc(F)cc1)Nc1ccccc1[N+](=O)[O-]` it is 5% (inactive).
For the compound `Cc1cccc(C(=O)Nc2ncc(CN3CCOCC3)s2)c1`, the inhibition is 4.7% (inactive).
On to `O=C(CN1C(=O)CCC1=O)c1ccc(-c2ccccc2)cc1`, for which the inhibition was 5.6% (inactive).
The figure for `Cc1cccc(NCc2ccc(O)c3ncccc23)c1C` is 60.4% (active); for `CCOC(=O)C1=C(C)NC(C)=C(C(=O)OC)C1c1cccc([N+](=O)[O-])c1` (configuration not stated) it is 13.5% (inactive) and 1.6% (inactive).
In the case of `CN1Cc2sc(N)c(C#N)c2CC1(C)C` it was -8.4% (inactive); in that of `O=C(/C=C/c1ccc(N2CCCCC2)c([N+](=O)[O-])c1)c1ccc(S(=O)(=O)N2CCCC2)cc1`, 0% (inactive).
For `Cc1csc(NC(=O)CSc2nc3ccccc3c(=O)[nH]2)n1`, the inhibition was 0.4% (inactive).
As for `CCC(C)c1ccccc1NC(=O)Cc1coc2cc3c(cc12)CCC3` (configuration not stated), the inhibition was 19.4% (inactive).
As to `Cc1cc(=O)c2cc(Br)ccc2[nH]1`, the inhibition was 0.3% (inactive).
As to `Nc1cc(-c2ccncc2)c[nH]c1=O`, the inhibition was 50.4% (active).
Consider `c1ccc(CNc2ncnc3nc[nH]c23)nc1`, for which the inhibition is 8.8% (inactive).
The figure for `COc1ccc2cc(CN(CC3CCCO3)C(=O)Nc3ccccc3OC)c(=O)[nH]c2c1` (configuration not stated) is 3.2% (inactive).
As to `Cc1nc2ccccc2c(C)c1C(=O)c1ccccc1`, the inhibition was -1.1% (inactive).
The figure for `COc1ccc(-c2csc(NC(=O)Cc3cccc4ccccc34)c2C(=O)O)cc1` is -0.1% (inactive).
The figure for `O=C(CN1CCCC1)Nc1cc(F)ccc1F` is -1.6% (inactive); for `CN1CCN(/N=C/c2nc(-c3cccc([N+](=O)[O-])c3)n3ccccc23)CC1` it is 8.1% (inactive).
Regarding `COc1ccc(/C=N/NC(=O)c2nn(-c3ccc(C)c(C)c3)c(=O)c3ccccc23)cc1`, the inhibition was 13.2% (inactive).
Take `N#CC1=C2SCN(Cc3ccco3)CN2C(=O)CC1c1ccccc1F` (configuration not stated): the inhibition is 43.7% (inactive).
The figure for `CC1(C)C(=O)OC(c2cccn2-c2ccc([N+](=O)[O-])cc2)C(C)(C)C1=O` (configuration not stated) is 67.5% (active); for `CCOC(=O)C1CCN(Cc2c(O)ccc3ccccc23)CC1` it is 28.5% (inactive); for `Cc1nn(Cc2ccc(Cl)cc2)c(C)c1NC(=O)c1noc2c1CCCCC2` it is 15.5% (inactive).
In the case of `S=C(NCCCn1ccnc1)Nc1ccc(Cl)cc1Cl` it was 5.5% (inactive).
`CCNc1nc(NCC)nc(N/N=C/c2ccc(Br)cc2)n1`: the inhibition is -0.7% (inactive).
In the case of `Fc1ccccc1NC(=S)Nc1cccc2cnccc12`, the inhibition is 33.9% (inactive).
In the case of `CCN1C(=O)C(F)(CC)C(=O)c2ccccc21` (configuration not stated) it was 2.2% (inactive).
The figure for `COc1nc(/C(N)=N/O)nc(N2CCCCC2)n1` is 66.9% (active); for `COC(=O)/C(C(C)=O)=C(\C=C\N(C)C)N(C)C` it is 1% (inactive); for `COCCN=C1Sc2nc3c(C)cccc3cc2CN1Cc1ccco1` it is 51% (active).
In the case of `Cc1ccc2sc(C)[n+](CCC(C)S(=O)(=O)[O-])c2c1` (configuration not stated) it was 1% (inactive); in that of `OC1(c2ccc(F)cc2)CCN(Cc2ccccc2)C1` (configuration not stated), -8.8% (inactive).
As to `CCOc1cc(C2CC(=O)NC(SCC)=C2C#N)ccc1O` (configuration not stated), the inhibition is 9.3% (inactive).
As to `CN1CCc2c(C#N)c(N3CCCCC3)nc(NCc3ccccc3)c2C1`, the inhibition was 26.6% (inactive).
In the case of `CCN1CCN(c2nc3ccccc3nc2C(C#N)C(=O)OCc2ccccc2)CC1` (configuration not stated) it was 8.9% (inactive); in that of `CSc1cccc(NC(=O)/C=C/c2ccccc2)c1`, 10.8% (inactive); in that of `COc1ccccc1CNC(=O)c1cc2c(s1)CS(=O)(=O)C2`, 2.6% (inactive).
The figure for `O=S(=O)(NCCN1CCOCC1)c1cccs1` is 68.9% (active); for `N#Cc1c(SCC(N)=O)nc(-c2ccccc2)c2c1CCCC2` it is -2.9% (inactive).
The figure for `FC(F)(F)c1cccc(NC(=S)N2CCN(c3ccccn3)CC2)c1` is -17% (inactive); for `COc1cc(N=C(N)N=C(N)N)cc(OC)c1` it is -0.7% (inactive); for `CCOC(=O)c1c(C)oc2c1c(C=NC1CCS(=O)(=O)C1)c(O)c1ccccc12` (configuration not stated) it is 76.1% (active).
As to `Fc1ccc(-n2[nH]nnc2=S)cc1N1CCCC1`, the inhibition was -13.3% (inactive).
Turning to `COc1ccc(OC)c(C2CC(=O)N3CN(c4cccc(Cl)c4C)CSC3=C2C#N)c1` (configuration not stated), the inhibition was 46.9% (inactive).
`C[N+]1(CC#CC(O)(c2ccccc2)c2ccccc2)CCCC1`: the inhibition was 21.6% (inactive).
In the case of `COc1ccc(NC(=S)N/N=C2\CC(C)(C)Oc3ccc(O)cc32)cc1` it was 5.4% (inactive); in that of `Cc1ccccc1OCC(=O)N(Cc1ccc(N(C)C)cc1)C1CCS(=O)(=O)C1` (configuration not stated), 3.1% (inactive).
The figure for `O=C1Nc2ccccc2C12Nc1ccccc1S2` (configuration not stated) is 58.7% (active); for `Cc1ccc(C2=NC(=O)/C(=C/c3cc(O)c(O)c(Br)c3)S2)cc1` it is 81.3% (active); for `CCn1c(SCc2nc3ccccc3[nH]2)nnc1-c1ccc(OC)cc1` it is 6.6% (inactive).
The figure for `Cc1ccc(C)c(C(=O)COC(=O)c2cc(Cl)nc3ccccc23)c1` is 12.6% (inactive).
For the compound `CCN(C(=S)Nc1cccnc1)c1cccc2ccccc12`, the inhibition is 61.2% (active).
`CC(C)(C)NC(=O)NC(=O)COC(=O)Cc1coc2ccc3ccccc3c12`: the inhibition is 25.3% (inactive).
The figure for `Cn1c(=O)c2c(ncn2CC(=O)Nc2cccc(S(=O)(=O)Nc3ccccc3F)c2)n(C)c1=O` is 25.8% (inactive).
Consider `COc1ccc(NC(=O)N2CCCC2C(=O)Nc2ccc(C)cc2)cc1` (configuration not stated), for which the inhibition was 1.2% (inactive).
In the case of `CCOC(=O)c1ccccc1N/C=C1\CCCCC1=O` it was -4.9% (inactive); in that of `Brc1ccccc1-c1nnc2sc(-c3ccc4c(c3)OCCO4)nn12`, 22.5% (inactive); in that of `Cc1cc(C)n2nc[n+](C)c2n1`, 72.6% (active).
The figure for `CCOC(=O)c1sc(NC(=O)c2cc(-c3ccccc3C)nc3ccccc23)c(C#N)c1C` is 47.9% (inactive); for `Cc1ccc2nc(SCC(=O)N3CCOCC3)[nH]c2c1` it is -2.9% (inactive); for `Cc1ccc(SCc2cn3cccnc3n2)cc1` it is 12.5% (inactive).
In the case of `CC(C)C(C(=O)OCC(=O)c1cccc([N+](=O)[O-])c1)N1C(=O)[C@@H]2[C@H]3CC[C@H](C3)[C@@H]2C1=O` (some centres not stated), the inhibition was 21.3% (inactive).
With `C=CCn1c(NC(=O)CC)c(C(=O)OCC)sc1=S`, the inhibition is 17.3% (inactive).
